# From PubChem BioAssay (NCATS)
# Inconclusive results are not listed. Entries that show only a call come without a potency. Values without a mark were called inactive. Activity calls are given as the source filed them. Calls follow the shape of the dose curve; as a rule, active = well fitted inhibition curve with a large enough effect; inconclusive = small, poorly fitted or top-dose-only effect; inactive = flat fitted curve, though single readings scatter.
# Assays:
# [1] = test system: Zika virus NS2B-NS3 protease; assay: Primary screen GU AMC qHTS for Zika virus inhibitors (AID 1347154); also: nearly all actives have a fitted effect of over 70% in size
# Method in brief: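 Fluorogenic AMC-substrate cleavage by noncovalent NS2B-NS3 protease complex (25 nM, pH 8.0 Tris buffer with Tween 20) followed for 15 minutes at room temperature (~20% conversion). Percent inhibition from ex340/em450 signal change, fitted by 4-parameter Hill equation.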
# [2] = qHTS to identify inhibitors of the type 1 interferon - major histocompatibility complex class I in skeletal muscle: primary screen against the NCATS Pharmaceutical Collection (AID 1347407);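 also: luminescence of HiBiT knocked into endogenous HLA-B as interferon-induced MHC class I level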
# Method in brief: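 A qHTS format is used: 8-point, 1:5 compound series with 46 uM top final concentration, applied alongside 4 ng/ml IFN-beta to HLA-B*08:01-HiBiT knock-in myoblasts. Luminescence is measured after 24 h treatment.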
compound,measurement,setting,value
CCN(CC)CCNc1ccc(CO)c2sc3ccccc3c(=O)c12,Potency,[1],inactive
CC(=O)NCCCCCC(=O)O,Potency,[1],inactive
CN1CCN(CCC(=O)N2c3ccccc3Sc3ccc(C(F)(F)F)cc32)CC1,Potency,[1],inactive
Cc1c(-c2ccccc2)oc2c(C(=O)OCCN3CCCCC3)cccc2c1=O,Potency,[1],inactive
COc1cc(O)c(C(=O)c2ccccc2)cc1S(=O)(=O)O,Potency,[1],inactive
same,Potency,[2],inactive
COc1cc(C(=O)NCc2ccc(OCCN(C)C)cc2)cc(OC)c1OC,Potency,[1],inactive
same,Potency,[2],inactive
C[C@]12CCC(=O)C=C1C=C[C@@H]1[C@@H]2CC[C@@]2(C)[C@H]1CC[C@@]21CCC(=O)O1,Potency,[1],inactive
same,Potency,[2],inactive
OCc1ccccn1,Potency,[1],inactive
same,Potency,[2],inactive
O=C(O)c1ccc(S(=O)(=O)N(Cl)Cl)cc1,Potency,[1],inactive
same,Potency,[2],inactive
CCOC(=O)c1ccc(N)cc1,Potency,[1],inactive
same,Potency,[2],inactive
CCN[C@@H]1C[C@H](N)[C@@H](OC2OC(CN)=CCC2N)[C@H](O)[C@H]1O[C@H]1OC[C@](C)(O)[C@H](NC)[C@H]1O (stereo partly specified),"activity change, negative = inhibition",[1],-3.5% [at 0.59 µM]
same,"activity change, negative = inhibition",[2],4.01% [at 0.727 µM]
CC(C)Cc1ccc(CC(=O)O)cc1,Potency,[1],inactive
same,Potency,[2],inactive
FC1(F)C(F)(F)C(F)(F)C2(F)C(F)(F)C(F)(F)C(F)(F)C(F)(F)C2(F)C1(F)F (stereo unspecified),Potency,[1],inactive
same,Potency,[2],inactive
CC(C)CCCC(C)N (stereo unspecified),Potency,[1],inactive
same,Potency,[2],inactive
O=[N+]([O-])c1ccc(/C=N\O)o1,Potency,[1],inactive
same,Potency,[2],inactive
Cc1cc2c(OCC(CNC(C)(C)C)OC(=O)c3ccccc3)cccc2[nH]1 (stereo unspecified),Potency,[1],inactive
same,Potency,[2],inactive
C/C=C/c1ccc(O)c(OC)c1,Potency,[1],inactive
same,Potency,[2],inactive
CC(=O)N[C@@H](CCC(=O)O)C(=O)O,Potency,[1],inactive
same,Potency,[2],inactive
CCCCCCCCCCCCCCC[C@H](O)[C@@H](N)CO,Potency,[1],inactive
same,Potency,[2],inactive
CC(O)Cn1cnc2c1c(=O)n(C)c(=O)n2C (stereo unspecified),Potency,[1],inactive
same,Potency,[2],inactive
CC(C)Cn1cnc2c1c(=O)n(C)c(=O)n2C,Potency,[1],inactive
same,Potency,[2],inactive
C=C[C@@]1(C)CC(=O)[C@]2(O)[C@@]3(C)[C@@H](O)CCC(C)(C)[C@@H]3[C@H](O)[C@H](OC(C)=O)[C@@]2(C)O1,Potency,[1],inactive
same,Potency,[2],inactive
CC(C)(Cc1c[nH]c2ccccc12)NCC(O)COc1ccccc1C#N (stereo unspecified),Potency,[1],inactive
same,Potency,[2],inactive
NCc1ccccc1Sc1ccccc1CO,Potency,[1],inactive
same,Potency,[2],inactive
Cc1ccc2c(Br)cc(Br)c(O)c2n1,Potency,[1],inactive
same,Potency,[2],inactive
CN1CCC(OC(c2ccccc2)c2ccccc2)CC1,Potency,[1],inactive
same,Potency,[2],inactive
CCNC(=O)/C=C/c1cccc(Br)c1,Potency,[1],inactive
same,Potency,[2],inactive
O=C(O)CCc1nc2ccccc2[nH]1,Potency,[1],inactive
same,Potency,[2],inactive
Cc1ccc(O)c([C@H](CCN(C(C)C)C(C)C)c2ccccc2)c1,Potency,[1],inactive
same,Potency,[2],inactive
NC(=S)N/N=C/c1cccnc1,Potency,[1],inactive
same,Potency,[2],inactive
CC(=O)NC(=O)c1ccccc1O,Potency,[1],inactive
same,Potency,[2],inactive
COc1ccccc1N1CCN(CCCCNC(=O)c2ccc(-c3ccc(C(C)=O)cc3)cc2)CC1,Potency,[1],inactive
same,Potency,[2],inactive
CCCc1ncc(C[n+]2ccccc2C)c(N)n1,Potency,[1],inactive
same,Potency,[2],inactive
C=CCN1CCc2nc(N)sc2CC1,Potency,[1],inactive
same,Potency,[2],inactive
CCOc1ccccc1OCCN[C@H](C)Cc1ccc(OC)c(S(N)(=O)=O)c1,Potency,[1],inactive
same,Potency,[2],inactive
C[N+]12CCC(CC1)C(OC(=O)C(O)(c1ccccc1)c1ccccc1)C2 (stereo unspecified),Potency,[1],inactive
same,Potency,[2],inactive
Cc1cccc(C)c1NC(=O)CN1CCCCCC1,Potency,[1],inactive
same,Potency,[2],inactive
CCCCCCCCCCCCSCCOCCO,Potency,[1],inactive
same,Potency,[2],inactive
CC(C)[N+](C)(C)CC(O)COc1cccc2ccccc12 (stereo unspecified),Potency,[1],inactive
same,Potency,[2],inactive
Cc1cc(NS(=O)(=O)c2ccc(N)cc2)nc(C)n1,Potency,[1],inactive
same,Potency,[2],inactive
Cc1cccc(C)c1NC(=O)CN1CCCC1,Potency,[1],inactive
same,Potency,[2],inactive
CN1CCC[C@@H]1CCO[C@](C)(c1ccccc1)c1ccc(Cl)cc1,Potency,[1],inactive
same,Potency,[2],inactive
NC1CCN(c2nc3c(cc2F)c(=O)c(C(=O)O)cn3-c2ccc(F)cc2F)C1 (stereo unspecified),Potency,[1],inactive
same,Potency,[2],inactive
CC(C)Nc1cccnc1N1CCN(C(=O)c2cc3cc(NS(C)(=O)=O)ccc3[nH]2)CC1,Potency,[1],inactive
same,Potency,[2],inactive
CN(CCCN1c2ccccc2CCc2ccccc21)CC(=O)c1ccc(Cl)cc1,Potency,[1],inactive
same,Potency,[2],inactive
